# Reference: article PMC4336329 (PLoS ONE, 2015)
# The campaign covered roughly 310,000 compounds. About 14,000 (4.5%) showed an effect of 50% or more. Effects have a minus sign here. Only a selection was taken, and strong results are over-represented in it overall.
# Molecular target: human ether-à-go-go-related gene (hERG) potassium channel (human, UniProt Q12809)
# Assay: primary screen, population patch clamp on CHO cells stably expressing hERG; higher = less effect of the substance
# 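Note: peak tail current of the secondary pulse compared with the same well before compound.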
# human ether-à-go-go-related gene (hERG) potassium channel, sequence (Q12809 whole entry, looked up): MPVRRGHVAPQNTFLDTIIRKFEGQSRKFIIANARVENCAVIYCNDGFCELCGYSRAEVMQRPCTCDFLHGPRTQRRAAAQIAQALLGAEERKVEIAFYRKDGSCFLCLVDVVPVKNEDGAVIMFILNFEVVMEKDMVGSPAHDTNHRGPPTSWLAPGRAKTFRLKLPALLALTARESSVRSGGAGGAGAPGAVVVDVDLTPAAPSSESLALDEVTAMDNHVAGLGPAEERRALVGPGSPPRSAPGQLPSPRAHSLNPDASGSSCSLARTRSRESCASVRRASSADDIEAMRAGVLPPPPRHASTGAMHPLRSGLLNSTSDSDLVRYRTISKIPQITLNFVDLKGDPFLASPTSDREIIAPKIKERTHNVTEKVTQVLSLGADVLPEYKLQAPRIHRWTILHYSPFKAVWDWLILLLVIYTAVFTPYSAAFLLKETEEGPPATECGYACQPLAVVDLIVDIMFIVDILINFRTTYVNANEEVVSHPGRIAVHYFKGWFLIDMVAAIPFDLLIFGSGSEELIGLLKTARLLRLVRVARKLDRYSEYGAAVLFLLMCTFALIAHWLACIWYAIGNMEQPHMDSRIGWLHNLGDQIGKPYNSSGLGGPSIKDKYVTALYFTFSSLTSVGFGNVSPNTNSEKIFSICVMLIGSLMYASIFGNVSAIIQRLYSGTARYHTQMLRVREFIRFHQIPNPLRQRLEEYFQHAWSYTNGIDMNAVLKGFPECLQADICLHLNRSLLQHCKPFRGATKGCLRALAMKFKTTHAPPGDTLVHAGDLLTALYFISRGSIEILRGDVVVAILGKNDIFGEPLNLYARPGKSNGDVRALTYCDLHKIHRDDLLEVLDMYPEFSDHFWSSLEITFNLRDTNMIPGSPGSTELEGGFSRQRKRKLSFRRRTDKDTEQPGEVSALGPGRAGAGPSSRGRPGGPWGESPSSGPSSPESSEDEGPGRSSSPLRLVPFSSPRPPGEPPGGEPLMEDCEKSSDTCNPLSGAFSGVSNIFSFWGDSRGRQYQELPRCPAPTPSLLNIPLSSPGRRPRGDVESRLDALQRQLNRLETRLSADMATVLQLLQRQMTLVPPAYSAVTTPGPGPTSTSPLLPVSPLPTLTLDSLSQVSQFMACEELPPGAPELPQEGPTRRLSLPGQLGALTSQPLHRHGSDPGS
row,Structure (SMILES),"hERG current change (%, negative = inhibition) at 10uM [%]"
1,O=C(Nc1cccnc1)Nc1ccc(F)c(Cl)c1,-36.8
2,COc1ccc(CN2CCN(C(=O)c3cccs3)CC2)c(OC)c1OC,-6.53
3,CCOc1ccc(S(=O)(=O)N2CCOCC2)cc1NC(=O)C1CCC1,16.3
4,Cc1cc2ccccc2n1CCNC(=O)c1cccs1,-0.757
5,CN(CCc1ccccn1)C(=O)CCC1CCCN(C(=O)NC2CCCCC2)C1 (centres unmarked),17.4
6,CN(CC(O)COc1c(F)cc(Br)cc1F)C1CCCCC1.Cl (centres unmarked),-65.9
7,COc1cc(C(=O)N2CCCN(c3nc4cc(C)ccc4cc3C#N)CC2)cc(OC)c1OC,-53.5
8,OCc1nc2ccccc2n1Cc1ccc(Cl)cc1,8.87
9,CCOC(=O)Cc1csc(NS(=O)(=O)Cc2ccccc2)n1,3.54
10,O=S(=O)(c1cccc(-c2n[nH]c(=S)o2)c1)N1CCOCC1,14.9
11,COc1ccc(-n2ncc3c2CC(C)(C)CC3NC(=O)CCc2c(C)noc2C)cc1 (centres unmarked),-21.7
12,CCCCOc1ccc(CSc2nnc(C)n2N)cc1[N+](=O)[O-],-31.5
13,CCOC(=O)CSc1ccc2nnc(CCNS(=O)(=O)c3ccc(C)cc3)n2n1,4.23
14,COc1ccccc1CN1CCN(C(c2ccccc2)c2ccccc2)CC1.O=C(O)C(=O)O,-55.1
15,COc1ccccc1NC(=O)CSc1nnc(CC(=O)Nc2ccccc2F)n1C,11.4
16,COc1ccc2c(c1)[nH]c1c(=O)n(CCCn3ccnc3)cnc12,-35.1
17,CC(=O)c1cccc(NC(=S)NC(=O)c2cccc(Cl)c2)c1,-3.58
18,O=C(c1ccco1)N1CCN(C(=O)c2cc3cc([N+](=O)[O-])ccc3oc2=O)CC1,-52.4
19,OC(CNCCc1ccccc1)COc1ccc(OCC(O)CNCCc2ccccc2)cc1 (centres unmarked),1.24
20,Cc1ccc(S(=O)(=O)CCC(=O)Nc2ccc(Br)cc2)cc1,-7.37

row,Structure (SMILES),"hERG current change (%, negative = inhibition) at 10uM [%]"
1,Cc1cc(NC(=O)CSCC(=O)Nc2ccccc2Oc2ccccc2)no1,-8.79
2,Cc1ccc(C)c(NC(=S)N/N=C2\CCc3ccccc32)c1,9.03
3,CCOc1ccc(C2=Nn3c(nnc3-c3ccco3)SC2)cc1,-10.7
4,CCOc1cc2[nH]c(=S)n(CCCOC)c(=O)c2cc1OCC,-12.1
5,Cc1ccccc1C1N(c2nccs2)C(=O)C2CCCN21 (centres unmarked),-62.5
6,C[n+]1c2n(c3ccccc31)N=C(c1cc(C(C)(C)C)c(O)c(C(C)(C)C)c1)CS2.[Br-],-77.6
7,Cn1c(N2CCNCC2)nc2ccccc21,-15.7
8,O=C1c2ccccc2C(=O)N1CSc1nnnn1-c1ccccc1,-3.73
9,O=C(CN1C(=O)COc2ccccc21)NCCN1CCC(Cc2ccccc2)CC1,-56.6
10,CC1CCN(C(=O)c2ccccc2NS(=O)(=O)c2ccccc2)CC1,8.52
11,CCOc1ccccc1NC(=O)C(C)CC (centres unmarked),-6.76
12,CCOP(=O)(OCC)C(NC(=O)Nc1cccc(Cl)c1)C(N)=O (centres unmarked),8.47
13,Cc1ccc(S(=O)(=O)N(C)c2ccc(OCC(=O)NCc3ccco3)cc2)cc1,-44.8
14,COc1ccc(/C=N/NC(=O)CN2CCN(Cc3ccccc3)CC2)cc1Br,-68
15,COc1cc(=O)[nH]c(SCc2c(F)c(F)c(F)c(F)c2F)n1,0.443
16,Cc1cc(C#N)c(C)n1-c1cc(S(=O)(=O)N2CCOCC2)ccc1N1CCCC1,-14.3
17,Cc1ccc(S(=O)(=O)NNC(=O)c2csnn2)cc1,1.7
18,NS(=O)(=O)c1ccc(NC(=O)c2c(Cl)cccc2Cl)cc1,9.38
19,CC(C)NC(=O)CSc1nc2[nH]ncc2c(=O)[nH]1,15.6
20,CCC/C(=N\NC(=O)c1cccc(C)c1)c1ccccc1,2.17

row,Structure (SMILES),"hERG current change (%, negative = inhibition) at 10uM [%]"
1,CN1CCN(CCCNC(=O)c2cc3c(-c4ccc(Cl)cc4)nn(C)c3s2)CC1,-40.1
2,CS(=O)(=O)N1CCCC(C(=O)NCCCN2CCC(Cc3ccccc3)CC2)C1 (centres unmarked),-33.5
3,N#Cc1ccc(CN2CCN(C(=O)Cn3nc(C(N)=O)c4ccccc4c3=O)CC2)cc1,-70
4,Cn1cc(CNCc2ccccc2OCC(O)CN2CCc3ccccc3C2)cn1 (centres unmarked),-0.11
5,COc1ccc(CSC2=NCCN2)cc1Cl.Cl,-18.2
6,CCCC(=O)c1ccc(-c2ccccc2)cc1,-4.95
7,Cc1cc(NC(=O)CSc2nnc(C3CC3)n2Cc2ccccc2)no1,-8.63
8,COc1cccc(NC(=O)COC(=O)c2ccccc2C(=O)N2CCN(c3ccccc3)CC2)c1,-11.8
9,Cc1ccc(C(=O)O/N=C(\N)Cc2cccs2)c(Cl)c1,0.558
10,CCN1CCN(CC(=O)NC2CCCCC2)C(=O)C1=O,1.65
11,C=CCN(c1ccccc1C(=O)NCC(=O)O)S(=O)(=O)c1ccccc1C,24.7
12,C/C(CC1CC(COCCC(C)C)OC1=O)=N\NC(N)=S (centres unmarked),4.37
13,CCOC(=O)c1c(NC(=O)CN2CCN(C(=O)c3ccco3)CC2)sc(C(N)=O)c1C,-20.1
14,COCCCNC(=O)c1ccc(Cn2c(=O)c3ccccc3n(CC(=O)NCc3ccco3)c2=O)cc1,6.71
15,Cc1nn(-c2ccccc2)c(N2CCCC2)c1/C=N/NC(=O)c1cc2ccccc2cc1O,-55.5
16,COc1ccccc1/C=C1\SC(=S)N(CCC(=O)N2CCCCC2CCO)C1=O (centres unmarked),16.7
17,Cc1c(/C=N\NC(=O)C2COc3ccc(C(C)(C)C)cc3O2)c2ccccc2n1C (centres unmarked),14
18,Cc1ccc(S(=O)(=O)N2CCN(C(=O)c3cc(S(=O)(=O)N(C)C)ccc3N3CCCC3)CC2)cc1,-11.1
19,COC(=O)c1ccc(-c2cc(C(=O)O)c3cc4c(cc3n2)OCCO4)cc1,-0.776
